# hgDAF-12 ag: H. glycines DAF-12 receptor agonists, primary screen, cell-based, luminescence, HEK293, GAL4 fusion, UAS-luciferase; Nuclear hormone receptor DAF-12 (Heterodera glycines), GAL4 fusion; HEK293 GAL4-hgDAF12 UAS-luciferase reporter, agonist luminescence; normalized to butyrate control; activation, % at 6.8 µM; actives 1.8% (n = 370,000); AID 687014, 2013;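 active = activation above a cutoff set at the mean of all screened compounds plus 3 SD, cut at about 10% in these data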;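 note: 0% = DMSO wells and 100% = sodium butyrate wells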
# ssDAF-12 act: S. stercoralis DAF-12 nuclear receptor activators, primary screen, cell-based, luminescence, HEK293, GRIP1 co-expression, lit1-tk-luc; AID 652126, 2013; actives 1% (n = 370,000); HEK293 ssDAF-12/GRIP1 lit1-tk-luc reporter; % of 3 µM dafachronic acid response; activation, % at 6.8 µM;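 active = activation above the mean over all tested compounds plus 3 SD, cut at about 0.9% in these data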;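 note: 0% = DMSO-only wells and 100% = 3 µM delta7-dafachronic acid wells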
# Wee1 stabilizer: Wee1 degradation inhibitors, primary screen, cell-based, HeLa, Wee1K328M-luciferase, luminescence | AID 1321, 2008 | actives 1.2% (n = 220,000) | Wee1-like protein kinase (Homo sapiens), P30291 | reporter increase, % at 5 µM | HeLa Luc-Wee1K328M stability; 100% = proteasome inhibitor MG132 effect;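 active = activation above the mean of all tested compounds plus 3 SD, set per screening run, cut at about 8.8% in these data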;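 note: cells exposed to compound for 20 h before luminescence read; 0% = DMSO alone and 100% = MG132 at 30 µM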
# DAX1 inh-1: DAX1 (NR0B1) inhibitors on StAR promoter, primary screen, cell-based, luminescence, SF-1 (NR5A1), full-length DAX-1. HEK293T StAR-luciferase reporter, SF-1/DAX-1 repression relief. inhibition, % at 6.8 µM. actives 1.1% (n = 370,000);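 active = inhibition above the mean over all tested compounds plus 3 SD, cut at about 3.6% in these data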;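 note: 0% = DAX-1 cells with DMSO and 100% = cells lacking DAX-1 with DMSO; higher inhibition means more luminescence from relief of DAX-1 repression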
# hcDAF12 agonist: H. contortus DAF-12 nuclear receptor activators, primary screen, cell-based, luminescence, HEK293, lit1-tk-luc reporter; activation, % at 6.8 µM; HEK293 hcDAF-12 lit1-tk-luc reporter; 0% DMSO, 100% Δ7-dafachronic acid; actives 1.4% (n = 370,000);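 active = activation above the mean of all tested compounds plus 3 SD, cut at about 5.5% in these data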;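 note: 100% = response to 3 µM Δ7-dafachronic acid high control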
# DAX1 inh-2: DAX1 (NR0B1) inhibitors, primary screen, cell-based, HEK293, Gal4-DAX1, luciferase luminescence. Nuclear receptor subfamily 0 group B member 1 (Homo sapiens), P51843. HEK293 Gal4-DAX1 luciferase reporter. inhibition, % at 6.75 µM. actives 0.99% (n = 340,000). AID 504766, 2011;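 active = inhibition above the mean over all tested compounds plus 3 SD, cut at about 4.2% in these data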;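 note: 0% = DAX1-transfected cells with DMSO and 100% = empty-vector control cells with DMSO; inhibition shows as a rise in luminescence from relieved DAX1 repression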
# Target sequence (P51843 207-470 limits assumed): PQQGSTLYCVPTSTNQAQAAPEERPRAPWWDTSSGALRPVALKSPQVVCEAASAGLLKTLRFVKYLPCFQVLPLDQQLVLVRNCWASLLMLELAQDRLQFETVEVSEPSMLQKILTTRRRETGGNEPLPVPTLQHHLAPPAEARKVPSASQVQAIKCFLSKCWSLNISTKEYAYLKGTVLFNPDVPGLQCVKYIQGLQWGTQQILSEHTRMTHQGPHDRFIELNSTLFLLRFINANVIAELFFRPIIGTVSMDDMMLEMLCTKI
# The depositor's hits bear a star; nt = not tested or not shown. Rows were chosen to be rich in hits. Some 4.6% of all compounds tested hit in one or more screens of this group.
SMILES,hgDAF-12 ag,ssDAF-12 act,Wee1 stabilizer,DAX1 inh-1,hcDAF12 agonist,DAX1 inh-2
CC1CCN(CCCNC(=O)c2cc3c(=O)n(C)c4ccccc4c3n2C)CC1,2,-1,1,4.7*,3,6.0*
CCO[C@H]1OC(C(N)=O)=C[C@@H](c2coc3ccccc3c2=O)[C@@H]1CCCO,1,-1,9.2*,0,-2,0
CCC(=O)Nc1ccc2oc(-c3ccccc3Br)nc2c1,11*,0,2,3,2,4
COC(=O)c1ccccc1NC(=O)CSc1nc(C)cc(C)n1,-2,-1,-2,0,0,0
COc1ccc(-c2nc(-c3ccc(Br)cc3)no2)c(OC)c1,12*,1.0*,-2,3,4,4
CCOc1ccc(N2C(=O)CC(N3CCN(c4ccc([N+](=O)[O-])cc4)CC3)C2=O)cc1 (configuration not stated),4,-1,nt,0,-3,1
CC(=O)c1csc(-c2ccccc2)n1,0,-1,0,0,-1,5.4*
Cc1ccc(-n2nc(-c3ccc(N)cc3)cc2N)cc1,-2,0,2,0,2,-1
COc1ccc(CNC(=O)c2ccc(N3CCOCC3)c([N+](=O)[O-])c2)cc1,-1,-1,0,-1,0,0
CCOc1ccc(C(=O)Nc2c(C(=O)N3CCC(N4CCCCC4)CC3)oc3ccccc23)cc1,0,-2,nt,4.0*,-1,1
COc1cc2c(cc1[N+](=O)[O-])n(C(C)C)c(=O)n2C(C)C,-4,-1,-3,0,-2,5.5*
COc1ccnc(CS(=O)c2nc3cc(C(O)(F)F)ccc3[nH]2)c1OC (configuration not stated),3,0,nt,0,6.1*,0
CCOC(=O)c1ccc(N/C=C/C(=O)c2ccc(OC)c(OC)c2)cc1,2,-1,0,-1,-2,-1
Cc1ccccc1NP1(=O)OCCCN1Cc1ccccc1Cl (configuration not stated),-3,-1,nt,0,0,0
CCOc1ccccc1C1c2[nH]c3ccccc3c2C[C@H]2C(=O)N(C3CC3)CC(=O)N12 (some centres not stated),2,-1,nt,0,4,0
CCOC(=O)Cc1c(C)nc2c(-c3ccc(Cl)cc3)c[nH]n2c1=O,-1,-1,9.8*,1,1,1
CC(=O)C1=C(C)N(c2ccccc2)C(=O)C1(NS(=O)(=O)c1ccc(N)cc1)C(F)(F)F (configuration not stated),3,1.5*,4,1,5.6*,1
O=c1c2cc(N3CCOCC3)ccc2[nH]c(=S)n1CC1CCCO1 (configuration not stated),3,0.9*,1,0,0,0
COc1cccc(/C=N/Nc2ccc(C(=O)O)cc2)c1O,-17,-3,-4,-4,-6,-8
COc1cccc(NC(=S)NCc2ccc(F)cc2)c1,2,-1,nt,0,0,0
COc1ccccc1-c1nc(-c2ccc(Br)cc2)no1,9,1.5*,1,1,5.8*,2
COc1cc(NC(=O)c2ccccc2)c(OC)cc1Cl,4,0,0,0,5.8*,0
NC(=O)[C@@H]1CCCN1C(=O)[C@@H](Cc1ccccc1)NC(=O)[C@H]1O[C@@H](n2ccc(N)nc2=O)[C@H](O)[C@@H]1O,-1,-1,nt,0,2,nt
CC(C)CN1C(=O)N2Cc3ccccc3C2CS1(=O)=O (configuration not stated),8,0,nt,0,-1,nt

# Screening data from PubChem BioAssay.
